Experimental findings from PubChem BioAssay AID1851 (National Center for Advancing Translational Sciences (NCATS), 2009) are described below.

Among all 16,000 compounds or so, about 5,100 (32%) were called active. Another 25% or so got no clear call; they are omitted. The list shows a part of the results. Values without a mark were called inactive. The call rests on the fitted dose curve; in most records, active means well fitted curve in the direction sought with a large enough effect; inconclusive means small, poorly fitted or top-dose-only effect, or effect the other way; inactive means no such curve, though single readings can be large or run the other way.
On the % scale 0 is the no-effect control and ±100 the full control effect.

In this assay the target is Cytochrome P450 3A4 (Homo sapiens) (UniProt P08684). As to the kind of experiment: Cytochrome panel assay with activity outcomes. To be noted: recombinant CYP, pro-luciferin dealkylation, luminescence, p450-cyp3a4; series mostly up to 57.1 µM; activity, negative = inhibition: at the top concentration.
Sequence of Cytochrome P450 3A4 (Homo sapiens) (P08684 whole entry, looked up): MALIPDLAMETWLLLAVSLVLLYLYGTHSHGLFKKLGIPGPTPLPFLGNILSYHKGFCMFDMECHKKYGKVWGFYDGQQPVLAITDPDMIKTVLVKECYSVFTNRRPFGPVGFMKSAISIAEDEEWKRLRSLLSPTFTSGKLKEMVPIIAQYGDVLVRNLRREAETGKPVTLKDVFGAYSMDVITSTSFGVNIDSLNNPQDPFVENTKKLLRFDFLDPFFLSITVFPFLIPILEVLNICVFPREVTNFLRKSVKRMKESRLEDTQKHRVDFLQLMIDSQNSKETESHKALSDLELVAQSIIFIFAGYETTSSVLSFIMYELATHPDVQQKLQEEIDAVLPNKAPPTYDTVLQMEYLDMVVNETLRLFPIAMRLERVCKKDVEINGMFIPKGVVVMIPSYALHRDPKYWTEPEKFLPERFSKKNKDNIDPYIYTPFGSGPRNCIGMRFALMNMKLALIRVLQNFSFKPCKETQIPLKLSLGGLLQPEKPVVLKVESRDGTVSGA
Regarding `CCC(=O)Nc1cc2c(cc1C(=O)c1ccccc1)OCCO2`, the “activity, negative = inhibition” value is -4.4% [at 2.29 µM].

As a reminder, the AC50 is the concentration giving half of the maximal activity seen. `CC1(C)C(=O)C(c2ccccc2)=C2CN3C(=O)N(CCc4ccccc4)C(=O)C3(Cc3ccc(F)cc3)C=C21` (centres undefined): the AC50 is 3.16 µM (active).

Consider `CC(=O)OC[C@@H]1O[C@@H](O/N=C2/C[C@@H](O)[C@@H](O)[C@@H]3[C@@H]4C(=O)N(Cc5ccc6c(c5)OCO6)C(=O)[C@H]4CC[C@H]23)[C@H](OC(C)=O)[C@H](OC(C)=O)[C@@H]1OC(C)=O`, for which the concentration at half-maximal activity (AC50) was 5.01 µM (active).

With `CCNc1ncc2nc(-c3ccc(Cl)cc3)c(=O)n(C)c2n1`, the “activity, negative = inhibition” value is -10.1%.

Consider `CCc1ccc(N2CC(C(=O)N/N=C/c3cccc([N+](=O)[O-])c3)CC2=O)cc1` (centres undefined), for which the “activity, negative = inhibition” value is -50%.

For `O=c1c(-c2ccc(F)cc2)nc2cnc(N3CCNCC3)nc2n1Cc1ccc(F)cc1`, the AC50 was 7.94 µM (active).

As for `Cc1cc(C(=O)O)c(=O)[nH]c1C`, the “activity, negative = inhibition” value was -1.64%.

In the case of `Cc1ccc(S(=O)(=O)NC(=O)OC23COCN2COC3)cc1`, the activity, negative = inhibition is -8.25% [at 11.4 µM].

Consider `Cc1cccc(CNc2cc(-c3cccc(NS(C)(=O)=O)c3)ncn2)c1`, for which the AC50 was 2 µM (active).

For the compound `O=c1[nH]c(=S)c2[nH]c(=O)n(-c3ccccc3)c2[nH]1`, the activity, negative = inhibition was -9.23% [at 11.4 µM].

For the compound `CSc1c(-c2ccccc2)nc2ccccc2c1C(=O)O`, the “activity, negative = inhibition” value was 4.08%.

Take `CC(CO)(CO)N=Cc1cc(I)cc(I)c1O`: the activity, negative = inhibition was -15.2% [at 11.4 µM].

For `CC1(C)CCC(C)(C)c2cc(C(=O)Nc3ccc(C(=O)O)cc3)ccc21`, the “activity, negative = inhibition” value was -26.2%.

Take `COc1ccc2c(c1)Cc1sc(NC(=O)c3ccco3)nc1-2`: the AC50 is 11.2 µM (active).

On to `O=[N+]([O-])c1cccnc1NCCNc1ncc(C(F)(F)F)cc1Cl`, for which the AC50 is 12.6 µM (active).

In the case of `Cc1cc(=O)oc(C)c1C(=O)NCc1ccccn1`, the AC50 result is “inactive”.

Take `Cc1ccc(S(=O)(=O)CC#CCOC(=O)c2ccc([N+](=O)[O-])cc2)cc1`: the AC50 was 15.8 µM (active).

As for `CC(=O)[C@H](C(=N)C#N)C(=O)Nc1ccccc1`, the “activity, negative = inhibition” value is 3.78% [at 11.4 µM].

`O=C(O)C[C@H](Cc1ccc2c(c1)OCO2)C(=O)O`: the “activity, negative = inhibition” value was -6.76% [at 11.4 µM].

With `CC(C)n1cc(/C=C2/SC(=O)N(CC(=O)Nc3ccc4c(c3)OCO4)C2=O)c2ccccc21`, the half-maximal activity concentration (AC50) is 0.316 µM (active).

Regarding `CCn1ncc(/C=C/C(=O)NCc2cn(C)nc2C)c1C`, the “activity, negative = inhibition” value is -2.52%.

In the case of `FC(F)(F)c1ccccc1-c1nc(NC2CC2)c2ccccc2n1`, the concentration at half-maximal activity (AC50) is 3.16 µM (active).

In the case of `COc1cc(CNCc2cccs2)cc(Br)c1OC`, the AC50 is 7.08 µM (active).

On to `CN(C)c1ncc2nc(-c3ccc(F)cc3)c(=O)n(C)c2n1`, for which the “activity, negative = inhibition” value is 18.7%.

Turning to `CC1CN(C(=O)COc2ncnc3ccccc23)CC(C)O1` (centres undefined), the “activity, negative = inhibition” value is -15.3%.

Take `Oc1ccc2ccccc2c1/C=C\c1ccc2c(Br)cc(Br)c(O)c2n1`: the activity, negative = inhibition is -13.3% [at 11.4 µM].

As for `COc1ccccc1N1CCN(C(=O)C(NS(=O)(=O)c2cccs2)c2ccccc2)CC1` (centres undefined), the AC50 is 2 µM (active).

Take `COc1ccc(CO/N=C/c2c(C)[nH]c(=O)[nH]c2=O)cc1`: the “activity, negative = inhibition” value is -11.9%.

For `c1csc(CNc2ccnc(-c3ccc4c(c3)OCO4)n2)c1`, the AC50 is 1 µM (active).

With `Cc1cccc(CNc2ncnc3ccc(-c4c(C)noc4C)cc23)c1`, the AC50 was 0.794 µM (active).

With `Cc1noc(C)c1-c1ccc2ncnc(N(C)C)c2c1`, the “activity, negative = inhibition” value is -29.5%.

Turning to `CCOC(=O)c1c(C)c(C(=O)N2CCN(C(=O)c3ccco3)CC2)c(C)n1C`, the “activity, negative = inhibition” value was -17.8%.

As for `CN(C)c1ncc2nc(-c3ccc(Cl)cc3)c(=O)n(C)c2n1`, the “activity, negative = inhibition” value was 5.8%.

In the case of `CC1=C[N+](=O)c2ccccc2[N+]1=O`, the activity, negative = inhibition was -3.77% [at 11.4 µM].

Turning to `COc1ccc(S(=O)(=O)N2CC3CCCN3c3ccc(C(F)(F)F)cc32)cc1` (centres undefined), the AC50 is 1 µM (active).

In the case of `O=C(O)/C=C/C(=O)Nc1ccccc1-c1ccccc1`, the “activity, negative = inhibition” value is 19%.

`COc1cccc(C2=NOC(C(=O)Nc3cccnc3)C2)c1` (centres undefined): the AC50 is 12.6 µM (active).

As to `Cc1ccc(-c2nn3c(C)nnc3c3ccccc23)cc1S(=O)(=O)NCCN1CCOCC1`, the AC50 was 8.91 µM (active).

In the case of `CNC(=O)[C@H](C)[C@H]1C[C@]1(C)[C@H](NC(=O)OCc1ccccc1)c1ccccc1`, the AC50 is 2 µM (active).

Regarding `CCOc1ccccc1OCCOc1ccc(F)cc1`, the “activity, negative = inhibition” value is -15%.

On to `CC(=O)Nc1ccc(-c2cc(C(=O)O)c3cc4ccccc4cc3n2)cc1`, for which the activity, negative = inhibition was -8.77% [at 11.4 µM].

As for `O=C(NCCc1ccccc1)c1noc2c1CCc1ccccc1-2`, the activity, negative = inhibition was -2.2% [at 2.29 µM].

With `Cc1nn(-c2ccccc2)c2c1C(=O)N(Cc1ccccc1)C(=O)C(C)(C)C2`, the “activity, negative = inhibition” value was 1.57% [at 2.29 µM].

Take `Cc1ccc(Cl)cc1N1CCN(S(=O)(=O)c2ccc3c(c2)OCCO3)CC1`: the “activity, negative = inhibition” value was -22.3%.

Consider `COC(=O)C1=C(N)Oc2cc(C)n(CC3CCCO3)c(=O)c2C1c1ccccc1OC` (centres undefined), for which the AC50 is 6.31 µM (active).

Turning to `COC(=O)c1sccc1NC(=O)c1cc(-c2ccc(C)cc2C)nc2ccccc12`, the AC50 is 7.08 µM (active).

Turning to `O=C(CN1C(=O)c2cccc3cccc(c23)C1=O)N1CCCCCC1`, the half-maximal activity concentration (AC50) was 10 µM (active).

As for `Cc1ccc(/S(C)=N/S(=O)(=O)c2ccc(C)cc2)cc1` (centres undefined), the activity, negative = inhibition is -0.155% [at 2.29 µM].

Turning to `O=C(Nc1ccc(F)cc1)c1ccc(-n2ccnc2)nc1`, the AC50 was 0.126 µM (active).
